# Inconclusive results are not listed. Calls of active or inactive are those of the source. How the source made its calls: active means hit-call score of the fitted dose curve at least 0.9, where 1 is the maximum; inactive means score below 0.9.
# Molecular target: Tyrosine-protein kinase ABL1 (Homo sapiens) (UniProt P00519)
# Assay: ERF_FR_ENZ_hABL1: Eurofins (ERF) Enzymatic Radiometric [Km ATP] KinaseProfiler LeadHunter Assay for human ABL1 Tyrosine Kinase
# Method: ERF_FR_ENZ_hABL1 is a biochemical, single-readout assay that uses extracted gene-proteins in a cell-free assay. Measurements were taken 0.5 hour after chemical dosing in a 96-well plate. See Abl Human TK Kinase Enzymatic LANCE Assay [Km ATP], Cerep.ERF_FR_ENZ_hABL1 is an assay component calculated from the ERF_FR_ENZ_hABL1 assay. It is designed to measure enzyme activity using a type of enzyme reporter as detected by fluorescence intensity with LANCE technology.Data from the assay component ERF_FR_ENZ_hABL1 was analyzed at the assay endpoint, ERF_FR_ENZ_hABL1, in the positive analysis fitting direction relative to DMSO as the negative control and baseline of activity. Using a type of enzyme reporter, loss-of-signal activity can be used to understand changes in enzymatic activity as they relate to gene ABL1. To generalize the intended target to other relatable targets, this assay endpoint is annotated to the kinase intended target family, where the subfamily is serine/threonine kinase.
# ABL (h) is incubated with 8 mM MOPS pH 7.0, 0.2 mM EDTA, 50 uM […], 10 mM Mg Acetate and [g- 33P]- ATP (specific activity and concentration as required). The reaction is initiated by the addition of the Mg/ATP mix. After incubation for 40 minutes at room temperature, the reaction is stopped by the addition of phosphoric acid to a concentration of 0.5%. An aliquot of the reaction is then spotted onto a filter and washed four times for 4 minutes in 0.425% phosphoric acid and once in methanol prior to drying and scintillation counting. Compound should be supplied in 100%DMSO .We require a stock solution at a concentration of at least 50x higher than the Final Assay Concentration of your cpd. A 10mM stock is also acceptable. When ordering fewer than 60 kinase assays,we need 120uL of 50x concentrated stock. For more than 60 assays, we need 420uL of 50xcc stock. Please apply the conversion if you provide 10mM stock solution or compounds in powder form (pre-weighed is required) From 50 cpds supplied as solids, the TAT will be extended.
# Sequence of Tyrosine-protein kinase ABL1 (Homo sapiens) (P00519 whole entry, looked up): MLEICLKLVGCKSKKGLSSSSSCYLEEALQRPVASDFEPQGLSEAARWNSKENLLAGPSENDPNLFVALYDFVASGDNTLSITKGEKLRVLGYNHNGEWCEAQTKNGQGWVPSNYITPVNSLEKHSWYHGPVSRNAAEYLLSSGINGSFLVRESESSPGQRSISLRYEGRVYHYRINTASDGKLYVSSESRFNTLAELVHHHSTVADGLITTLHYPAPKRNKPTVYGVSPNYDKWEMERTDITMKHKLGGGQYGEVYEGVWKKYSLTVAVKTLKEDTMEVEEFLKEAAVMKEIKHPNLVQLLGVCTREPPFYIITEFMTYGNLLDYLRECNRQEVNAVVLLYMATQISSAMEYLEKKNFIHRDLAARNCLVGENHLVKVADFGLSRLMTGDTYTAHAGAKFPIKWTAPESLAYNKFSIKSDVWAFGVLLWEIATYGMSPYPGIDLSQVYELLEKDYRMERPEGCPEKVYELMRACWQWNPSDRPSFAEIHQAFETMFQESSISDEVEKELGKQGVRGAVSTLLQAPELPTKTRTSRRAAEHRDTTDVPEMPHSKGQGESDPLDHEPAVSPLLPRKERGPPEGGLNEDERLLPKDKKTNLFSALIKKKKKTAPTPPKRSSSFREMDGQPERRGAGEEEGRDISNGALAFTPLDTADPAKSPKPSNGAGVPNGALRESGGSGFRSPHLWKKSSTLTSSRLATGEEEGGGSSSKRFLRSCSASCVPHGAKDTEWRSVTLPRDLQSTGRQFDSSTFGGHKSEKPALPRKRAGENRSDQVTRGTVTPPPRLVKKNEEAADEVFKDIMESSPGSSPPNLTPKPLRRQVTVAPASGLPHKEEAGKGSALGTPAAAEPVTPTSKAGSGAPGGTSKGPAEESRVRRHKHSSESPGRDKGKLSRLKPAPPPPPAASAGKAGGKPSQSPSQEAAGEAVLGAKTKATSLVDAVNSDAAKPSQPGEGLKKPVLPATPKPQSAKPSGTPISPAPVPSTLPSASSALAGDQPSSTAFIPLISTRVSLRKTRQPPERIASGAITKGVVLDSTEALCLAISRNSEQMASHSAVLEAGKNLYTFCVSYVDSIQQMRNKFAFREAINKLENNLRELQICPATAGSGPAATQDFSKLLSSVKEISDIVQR
Compound,outcome,AC50
COc1cc(CCC(=O)CC(=O)CCc2ccc(O)c(OC)c2)ccc1O,inactive,–
O=C(/C=C/c1ccc(O)cc1)CC(=O)/C=C/c1ccc(O)cc1,–,0.843 µM (active)
COc1cc(/C=C/C(=O)CC(=O)/C=C/c2ccc(O)c(OC)c2)ccc1O,–,1.37 µM (active)

# From PubChem BioAssay AID2284071 (EPA ToxCast)
